Source: PubChem BioAssay (Tox21)
A number with no mark means an inactive call. Inconclusive results are not listed. Where a call stands in place of a potency, no number is given. Active and inactive are the calls of the source. Unless noted, calls follow the shape of the dose curve; as a rule, active = well fitted curve in the direction sought with a large enough effect in the repeat runs; inconclusive = weak or mixed curves; inactive = no such curve, though single readings can be large; an effect the other way counts as inactive or inconclusive.

Assays:
[1] = qHTS assay for small molecule agonists of the p53 signaling pathway (AID 651631; calls by dose curve; also: nearly all actives have a fitted effect of over 15% in size)
Method in brief: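 HCT-116 cells carrying a beta-lactamase reporter under p53 response elements were dosed with compound for 16 h at 37 °C. LiveBLAzer B/G FRET substrate was then added for 2 h at room temperature, and fluorescence intensity was read to detect pathway agonism.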

[2] = qHTS assay for small molecule agonists of the p53 signaling pathway - cell viability (AID 651633; calls by dose curve;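 also: p53RE-bla HCT reporter cells with a stable beta-lactamase p53 reporter; series mostly up to about 83 µM; nearly all actives have a fitted effect of over 30% in size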)
Method in brief: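 Viability counter-read: CellTiter-Glo luminescence (30 min, room temperature) in the same p53RE-bla plates. These plates had been exposed to compounds for 16 h at 37 C.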

[3] = qHTS assay for small molecules that induce genotoxicity in human embryonic kidney cells expressing luciferase-tagged ATAD5 - cell viability (AID 651634; calls by dose curve; also: nearly all actives have a fitted effect of over 25% in size; also: potency is read from the fitted curve at half-maximal effect)
Method in brief: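 Seeding of 2,000 HEK293T ATAD5-luciferase cells per well preceded pin-tool compound transfer. Plates sat 15.5 hr at 37C under 5% CO2, then fluorescence was read after 30 min with CellTiter-Fluor.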

[4] = qHTS assay for small molecule disruptors of the mitochondrial membrane potential - cell viability (AID 720634; calls by dose curve;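 also: human HepG2 liver cancer cells; series mostly up to about 83 µM; nearly all actives have a fitted effect of over 20% in size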)
Method in brief: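 Measuring cytotoxicity alongside mitochondrial potential, the screen quantified ATP by luminescence in HepG2 cells after 1 hr compound incubation and a 30 min room-temperature CellTiter-Glo step.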

[5] = qHTS assay for small molecule disruptors of the mitochondrial membrane potential (AID 720635); also: potency is read from the fitted curve at half-maximal effect
Method in brief: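 Mitochondrial membrane potential tracked with Mito-MPS dye, red aggregates (ex 540/em 590 nm) against green monomers (ex 490/em 535 nm). Compound treatment 1 hr at 37C, dye 30 min in HepG2.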

[6] = qHTS assay to test for compound auto fluorescence at 590 nm (red) in HepG2 cells (AID 720674)
Method in brief: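 We screened compounds on adherent HepG2 cells, incubating them for an hour at 37 C in 5% CO2 before reading emission at 590 nm under 540 nm excitation; values reflect equivalence to Rose Bengal sodium fluorescence.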

[7] = qHTS assay to test for compound auto fluorescence at 535 nm (green) in HepG2 cells (AID 720675)
[8] = qHTS assay to test for compound auto fluorescence at 460 nm (blue) in HEK293 cells (AID 720678)
Method in brief: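 HEK293 cells (2,000 per well, medium with 10% dialyzed FBS) attached for 4-5 hr at 37C, then received compound and stood overnight at 37C, 5% CO2. Blue fluorescence was read at Ex/Em 405/460 nm and expressed relative to triamterene.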

[9] = qHTS assay to test for compound auto fluorescence at 590 nm (red) in HEK293 cells (AID 720679)
Method in brief: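 HEK293 cells (2,000/well, medium with 10% dialyzed FBS) attached for 4-5 hr at 37C, received 23 nL compound and were incubated overnight at 37C, 5% CO2. Red fluorescence was then read at 540/590nm Ex/Em, referenced to Rose Bengal sodium.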

[10] = qHTS assay for small molecules that induce genotoxicity in human embryonic kidney cells expressing luciferase-tagged ATAD5 (AID 651632); also: nearly all actives have a fitted effect of over 15% in size
Method in brief: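 Reporter cells (HEK293T) express luciferase-tagged ATAD5, a protein that accumulates after DNA damage. Treat 16 hr at 37C/5% CO2, add Amplite, wait 30 min at RT, and read luminescence.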

| Compound | Potency [1] | Potency [2] | Potency [3] | outcome [4] | Potency [5] | fluorescence, relative to Rose Bengal [6] | fluorescence, % of fluorescein control [7] | fluorescence, % of triamterene [8] | fluorescence, % of fluorescent control [9] | outcome [6] | outcome [7] | Potency [8] | outcome [9] | Potency [10] |
| --- | --- | --- | --- | --- | --- | --- | --- | --- | --- | --- | --- | --- | --- | --- |
| CCN(CC)C(=O)N1CCN(C)CC1 | inactive | inactive | inactive | inactive | inactive | 0.12% [at 18.6 µM] | -0.0715% [at 18.6 µM] | -0.217% [at 18.6 µM] | 0.0039% [at 18.6 µM] |  |  |  |  |  |
| CC1=CC[C@@]23C[C@@H]1C(C)(C)[C@@H]2CC[C@H]3C | inactive | inactive |  | inactive |  |  |  |  |  | inactive | inactive | inactive | inactive |  |
| CC(=O)NCCO | inactive | inactive | inactive | inactive | inactive |  |  |  |  | inactive | inactive | inactive | inactive |  |
| CC[C@@H](CO)NCCN[C@@H](CC)CO | inactive | inactive | inactive |  | inactive | -0.504% [at 18.6 µM] | 0.0308% [at 18.6 µM] | 0.0077% [at 18.6 µM] | -0.143% [at 18.6 µM] |  |  |  |  |  |
| c1ccc2sc(SSc3nc4ccccc4s3)nc2c1 | inactive | inactive |  | inactive | inactive |  |  |  |  | inactive | inactive | inactive | inactive |  |
| CCCCCCC(CO)CCCC (centres undefined) | inactive | inactive | inactive | inactive |  |  |  |  |  | inactive | inactive | inactive |  |  |
| c1ccc(CNc2ncnc3c2ncn3C2CCCCO2)cc1 (centres undefined) | inactive | inactive | inactive | inactive |  |  |  |  |  | inactive | inactive | inactive | inactive |  |
| NC(=O)CCCCC(N)=O | inactive | inactive | inactive | inactive |  |  |  |  |  | inactive | inactive | inactive |  |  |
| Cc1cn([C@H]2C[C@H](F)[C@@H](CO)O2)c(=O)[nH]c1=O | inactive | inactive | inactive | inactive | inactive |  |  |  |  | inactive | inactive | inactive | inactive |  |
| C/C(C=O)=C\c1ccccc1 |  | inactive | inactive | inactive | inactive |  |  |  |  | inactive | inactive | inactive | inactive | inactive |
| O=C(c1ccccc1)c1ccc(O)cc1 |  | inactive | inactive | inactive | 27.6 µM (active) |  |  |  |  | inactive | inactive | inactive |  | inactive |
| CCN(CC)CCNC(=O)c1cc(Cl)c(N)cc1OC | inactive | inactive |  | inactive | inactive |  |  |  |  | inactive | inactive | inactive | inactive |  |
| CC(C)(C)C1(CCc2ccc(Cl)cc2)CO1 (centres undefined) |  | inactive | inactive | inactive | 19.3 µM (active) |  |  |  |  | inactive | inactive | inactive | inactive | inactive |
| CC1CCCC(=O)C1=O (centres undefined) | inactive | inactive | inactive | inactive | inactive |  |  |  |  | inactive | inactive | inactive | inactive |  |
| COc1ccc(CCN(C)CCCN2CCc3cc(OC)c(OC)cc3CC2=O)cc1OC |  | inactive | inactive | inactive | inactive |  |  |  |  | inactive | inactive | inactive | inactive | inactive |
| O=C1c2ccccc2C(=O)c2c(O)ccc(O)c21 | inactive | inactive | 54.5 µM (active) | inactive | 3.06 µM (active) |  |  |  |  | inactive | inactive | inactive | inactive |  |
| O=C(Nc1ccc(C(=O)O)c(O)c1)c1ccccc1 |  | inactive | inactive | inactive | inactive |  |  |  |  | inactive | inactive | inactive | inactive | inactive |
| O=[N+]([O-])c1ccc2ncccc2c1 | inactive | inactive | inactive | inactive |  |  |  |  |  | inactive | inactive | inactive | inactive |  |
| Nc1c(Cl)cc(Cl)cc1[N+](=O)[O-] | inactive | inactive | inactive | inactive |  |  |  |  |  | inactive | inactive | inactive |  |  |
| COc1ccc2nc(S(=O)Cc3ncc(C)c(OC)c3C)[nH]c2c1 (centres undefined) |  | inactive | inactive | inactive | inactive |  |  |  |  | inactive | inactive | inactive | inactive | inactive |
| CC(C)(C(=O)c1cccnc1)c1cccnc1 | inactive | inactive | inactive | inactive | inactive | -0.433% [at 18.6 µM] | -0.0177% [at 18.6 µM] | -0.0025% [at 18.6 µM] | -0.175% [at 18.6 µM] |  |  |  |  |  |
| CCC(CO)(CO)[N+](=O)[O-] | inactive | inactive | inactive | inactive |  |  |  |  |  | inactive | inactive | inactive | inactive |  |
| O=C(O)CCC(=O)OC[C@@H](NC(=O)C(Cl)Cl)[C@H](O)c1ccc([N+](=O)[O-])cc1 | inactive | inactive | inactive | inactive | inactive |  |  |  |  | inactive | inactive | inactive | inactive |  |
| O=C(O)c1ccc(O)cc1O | inactive | inactive | inactive | inactive |  |  |  |  |  | inactive | inactive | inactive | inactive |  |
| CC(C)N(C)C | inactive | inactive | inactive |  |  |  |  |  |  | inactive | inactive | inactive | inactive |  |
| COc1ccc(-c2cc(=S)ss2)cc1 | inactive | inactive | inactive |  | 2.11 µM (active) |  |  |  |  | inactive | inactive | inactive | inactive |  |
| CC(=O)OCC1=C(C(=O)O)N2C(=O)[C@@H](NC(=O)CSc3ccncc3)[C@H]2SC1 |  | inactive | inactive | inactive | inactive |  |  |  |  | inactive | inactive | inactive | inactive | inactive |
